In PubChem BioAssay (EPA / NIEHS):
Inconclusive results are not listed. Calls of active or inactive are those of the source. Rule for the calls: active = hit-call score of the fitted dose curve at least 0.9, where 1 is the maximum; inconclusive = response in the unintended direction; inactive = score below 0.9.

Experiment: ACEA_AR_agonist_AUC_viability: ACEA Biosciences xCELLigence Real-Time Cell Analysis on Androgen Receptor Agonism for Viability (AID 2283775);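 for AC50: viability read 80 hours after compound addition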
Protocol: ACEA_AR_agonist is a cell-based, single-readout assay that uses 22Rv1, a human prostate cancer cell line, with measurements taken at 80 hours after chemical dosing in a 384-well plate, although TO5 and TO6 (mc0.srcf) used a 96-well plate. Differences in plate size can be ignored given data normalization.ACEA_AR_80hr is one of two assay component(s) measured or calculated from the ACEA_AR assay. It is designed to make measurements of real-time cell-growth kinetics, a form of growth reporter, as detected with electrical impedance signals by Real-Time Cell Electrode Sensor (RT-CES) technology.Data from the assay component ACEA_AR_AUC_viability was analyzed in the positive analysis fitting direction relative to DMSO as the negative control and baseline of activity. Using a type of growth reporter, loss-of-signal activity can be used to understand changes in the viability. Furthermore, this assay endpoint can be referred to as a secondary readout, because this assay has produced multiple assay endpoints where this one serves a viability function. To generalize the intended target to other relatable targets, this assay endpoint is annotated to the cell cycle intended target family, where the subfamily is cytotoxicity.
The xCELLigence system Multi-E-Plate stations were used to measure the time-dependent response to chemicals. Each compound was tested in an eight-point, 1:4 serial dilution series starting at a maximum final concentration of 100 uM. A maximum starting concentration of 0.5% DMSO was present in the 100 uM chemical samples and was diluted along with the test article dilution series. The screen was performed in biological duplicate using two separate, 96-well, E-Plates 96 for each dilution series (n = 2). Positive controls (MG132 and testosterone) and a negative control (assay media) were tested in quadruplicate on each testing plate. Then, 0.5% and 0.125% DMSO were tested in duplicates in each plate to serve as solvent controls for the 2 highest concentrations of testing compounds: 100 uM and 25 uM. Reference compounds were tested with 8 concentrations with 1:5 serial dilutions. All screening was carried out by ACEA Biosciences, Inc. (San Diego, CA). 22Rv1 cells purchased from ATCC were maintained in media supplemented with 10% fetal bovine serum (FBS). Before screening, 22Rv1 cells were preconditioned in assay medium. Cells were then detached and seeded in E-Plates 96 in assay medium. After overnight monitoring of growth once every hour, compounds were added to […] cells and remained in the medium until the end of the experiment. Cellular responses were then recorded once every 5 min for the first 5 h, and once every hour for an additional 100 h.

SMILES	outcome	AC50
ClC1=C(Cl)[C@]2(Cl)[C@@H]3[C@@H](Cl)[C@H]4O[C@H]4[C@@H]3C1(Cl)C2(Cl)Cl	inactive	
Sc1ccccc1	inactive	
CCCN(CCC)N=O	inactive	
C1CC2OC2CC1C1CO1 (stereo not given)	inactive	
CCC(C)c1cc([N+](=O)[O-])cc([N+](=O)[O-])c1O (stereo not given)		12.7 µM (active)
c1cc2ccc3cccc4ccc(c1)c2c34	inactive	
Cc1cccc([N+](=O)[O-])c1	inactive	
O=C(NC(=O)c1cc(F)c(F)cc1Cl)Nc1cc(F)ccc1N1CCC(C(=O)O)CC1	inactive	
O=C(O)C(F)(F)C(F)(F)C(F)(F)C(F)(F)C(F)(F)C(F)(F)C(F)(F)C(F)(F)C(F)(F)F		71.7 µM (active)
COS(=O)(=O)OC	inactive	
COc1ccc(O)c(C(C)(C)C)c1		81.3 µM (active)
O=C(N[C@H]1CN2CCC1CC2)c1cc2ccoc2cn1	inactive	
O=C(O)C(F)(F)C(F)(F)C(F)(F)C(F)(F)C(F)(F)C(F)(F)C(F)(F)C(F)(F)F		74.2 µM (active)
CCC(C)(c1ccc(O)cc1)c1ccc(O)cc1		50 µM (active)
ClC1=C(Cl)[C@]2(Cl)[C@@H]3[C@@H]4C[C@@H]([C@H]5O[C@@H]45)[C@@H]3[C@@]1(Cl)C2(Cl)Cl		50 µM (active)
CO/C=C(/C(=O)OC)c1ccccc1COc1cccc(C(F)(F)F)n1		50 µM (active)
Cc1ccc(O)c(C)c1	inactive	
CCOC(=O)C(O)(c1ccc(Cl)cc1)c1ccc(Cl)cc1		79.6 µM (active)
Clc1ccc(C(Cl)(Cl)Cl)cc1	inactive	
O=S(=O)(O)C(F)(F)C(F)(F)C(F)(F)C(F)(F)C(F)(F)C(F)(F)F	inactive	

SMILES	outcome	AC50
C=CC(N)=O	inactive	
O=NN(c1ccccc1)c1ccccc1	inactive	
CCC(C)(CC)c1cc(NC(=O)c2c(OC)cccc2OC)on1	inactive	
CC1=C2C[C@H]3[C@@H](CC=C4C[C@@H](O)CC[C@@]43C)[C@@H]2CC[C@]12O[C@@H]1C[C@H](C)CN[C@H]1[C@H]2C	inactive	
Cc1ccccc1O	inactive	
CCCCCCCCCc1ccc(O)cc1		22.9 µM (active)
Cc1cccc(C)c1N	inactive	
CN(C)c1nc(=O)n(C2CCCCC2)c(=O)n1C	inactive	
CCCCCCCCCC[N+](C)(C)CCCCCCCCCC		3.81 µM (active)
Cc1cc(-c2ccc(N)c(C)c2)ccc1N	inactive	
C=CC(=O)NCNC(=O)C=C	inactive	
Cc1cc(O)ccc1Cl	inactive	
CCOP(=S)(OCC)SCSC(C)(C)C		82.5 µM (active)
CC(C)(c1ccccc1)c1ccc(O)cc1		12.1 µM (active)
Oc1c(Cl)c(Cl)c(Cl)c(Cl)c1Cl		15.2 µM (active)
ClC1=C(Cl)[C@]2(Cl)[C@@H]3[C@H]4C[C@H]([C@@H]5O[C@H]45)[C@@H]3[C@@]1(Cl)C2(Cl)Cl		24.1 µM (active)
CCOCCOC(C)=O	inactive	
CCNc1nc(NC(C)C)nc(SC)n1	inactive	
Oc1ccc(C(c2ccc(O)cc2)(C(F)(F)F)C(F)(F)F)cc1		25.9 µM (active)
OCC(O)CO	inactive	
